# High-throughput results: PubChem, National Center for Advancing Translational Sciences (NCATS)
# PNC assembly inh – perinucleolar compartment assembly inhibition; PC3M PTB-GFP, PNC prevalence imaging, 16 h; hits give low values; activity change (PNC), negative = inhibition, % at 10 µM; hit rate 3.1% among 140,000;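 active = readout at or below -70, meaning at least 70% loss of cells showing the perinucleolar compartment, a nuclear body marking cancer cells; inconclusive = readout between -30 and a set limit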
#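 Compounds are pinned in duplicate onto adhered PC3M cells stably expressing GFP-tagged PTB and incubated 16 h at 37 C. Cells are then fixed, nuclei stained with Hoechst, and PNC-positive cells counted.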
# KDM4E inh – blocks human JMJD2E demethylase activity. AID 2147. JMJD2E catalytic domain, FDH-coupled NADH fluorescence (FDH is formaldehyde dehydrogenase). B2RXH2. Potency, µM (top dose mostly 57.1 µM), hits mostly inhibitors. hit rate 1.6% among 230,000; also: nearly all actives have a fitted effect of over 50% in size
# HPGD block – HPGD (human) dehydrogenase inhibition | AID 894 | P15428 | purified HPGD, NADH fluorescence kinetic, PGE2 substrate | Potency, µM, actives largely listed as inhibitors | hit rate 4.3% among 150,000
#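 20 nM HPGD preincubated 15 min at room temperature with compound in 50 mM Tris-HCl pH 8, 0.01% Tween 20. Started with 1 mM NAD+ and 30 uM prostaglandin E2; NADH fluorescence (360/450 nm) read 5 times over 30-s intervals, last minus first.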
# ALDH1A1 block – ALDH1A1 (human) enzyme inhibition | hit rate 7.3% among 220,000 | Potency, µM (doses to about 75.3 µM), hits mostly inhibitors | Purified ALDH1A1, NADH fluorescence, propionaldehyde substrate | AID 1030
# Target sequence (P00352 whole entry, looked up): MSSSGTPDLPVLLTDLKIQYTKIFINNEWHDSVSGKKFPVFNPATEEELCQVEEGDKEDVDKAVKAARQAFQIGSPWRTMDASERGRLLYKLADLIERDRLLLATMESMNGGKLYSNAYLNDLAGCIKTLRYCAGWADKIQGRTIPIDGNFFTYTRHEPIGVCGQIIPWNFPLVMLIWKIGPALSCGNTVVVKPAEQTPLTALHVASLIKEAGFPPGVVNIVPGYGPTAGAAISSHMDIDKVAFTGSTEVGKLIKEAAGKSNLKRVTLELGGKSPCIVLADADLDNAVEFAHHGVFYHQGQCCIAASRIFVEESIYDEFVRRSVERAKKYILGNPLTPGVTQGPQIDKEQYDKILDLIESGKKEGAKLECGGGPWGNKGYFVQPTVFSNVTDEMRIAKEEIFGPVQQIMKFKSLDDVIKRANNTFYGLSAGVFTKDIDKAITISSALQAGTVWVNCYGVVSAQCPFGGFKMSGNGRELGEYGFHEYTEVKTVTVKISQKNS
# A number is an active result; – = inactive; ? = inconclusive; · = not tested or not shown; [ ] = another dose, or the depositor's remark. A selection: hits, their analogues and other compounds. The true share with any hit is near 11%. Unless noted, calls follow the shape of the dose curve; as a rule, active = well fitted inhibition curve with a large enough effect (not every such curve was filed as active); inconclusive = small, poorly fitted or top-dose-only effect, or another doubt; inactive = no such curve, though single readings can be large or run the other way.
SMILES,PNC assembly inh,KDM4E inh,HPGD block,ALDH1A1 block
O=C(COc1ccccc1)N(Cc1ccco1)C1CCS(=O)(=O)C1 (centres undefined),–,–,–,22µM
O=C(c1cccc(Cl)c1)N1CCN(c2ncnc3c2cnn3-c2ccccc2)CC1,·,?,·,7.94µM
Cc1ccccc1NC(=O)CCSc1nnnn1-c1ccccc1,–,–,–,8.9µM
O=[N+]([O-])c1ccccc1-c1cc(-c2cc(Cl)ccc2O)n[nH]1,–,–,11µM,–
CC(C)C[C@H](NC(=O)[C@H](CCCCN)NC(=O)[C@H](CCCNC(=N)N)NC(=O)[C@H](C)NC(=O)[C@H](CO)NC(=O)[C@H](CCCCN)NC(=O)[C@H](CCCNC(=N)N)NC(=O)[C@H](C)NC(=O)CNC(=O)[C@@H](NC(=O)[C@H](Cc1ccccc1)NC(=O)CNC(=O)CNC(=O)[C@@H](N)Cc1ccccc1)[C@H](C)O)C(=O)N[C@@H](C)C(=O)N[C@@H](CC(N)=O)C(=O)N[C@@H](CCC(N)=O)C(=O)O,·,·,·,–
CCCC(C(=O)NC1CCCC1)N(C(=O)Cn1nnc(-c2ccc(C)o2)n1)C1CCCC1 (centres undefined),?,–,?,25µM
O=C(Nc1ccccc1-c1ccccc1)C1CCC1,·,–,·,3.2µM
COc1ccc(N2C(=O)CC(C3CCCO3)C2=O)cc1 (centres undefined),·,–,·,–
COC(=O)[C@@]1(Cc2ccccc2)C=C[C@@H](C)N1C(=O)c1ccccc1,·,–,–,39.8µM
CN1CCN(C(c2cccnc2)c2ccc3cccnc3c2O)CC1 (centres undefined),?,–,–,1.9µM
Cc1ccc(N2C(N)=C(C#N)C(c3cc(CN4CCOCC4)cs3)C3=C2CC(C)(C)CC3=O)cc1 (centres undefined),·,–,·,?
CS(=O)(=O)Nc1cccc(-c2ccc3ncnc(Nc4ccccc4)c3c2)c1,·,·,·,–
CN(C(=O)c1cc2sccc2n1C)C1CCCCC1,–,–,18µM,?
c1ccc2c(c1)CCC[C@@H]2C1=NCCN1,·,–,–,–
CCOC(=O)CCCSc1nc2sc3c(c2c(=O)[nH]1)CCC3,–,–,3.5µM,–
Cc1cc(C)cc(C(=O)N(C)[C@H](Cc2ccc(-c3ccccc3)cc2)C(=O)N[C@@H](Cc2c[nH]c3ccccc23)C(=O)O)c1,·,–,–,–
Nc1cc(-c2ccccc2)nn1S(=O)(=O)c1ccc(Br)cc1,–,–,–,16µM
Cc1ccc(CSCc2ccc(C(=O)NC3CCCC3)o2)cc1,·,–,·,22.4µM
O=C(NC(=S)N1CCN(c2ccc(C(F)(F)F)cc2[N+](=O)[O-])CC1)c1cccs1,–,–,–,–
Cc1[nH]c(=O)[nH]c(=O)c1S(=O)(=O)N(CC(C)C)CC(C)C,·,–,·,–
CC(C)c1onc(C(=O)N2CCCCCC2)c1[N+](=O)[O-],·,–,·,25µM
CCOC(=O)C1CCCN(C(=O)c2ccc(OC)c([N+](=O)[O-])c2)C1 (centres undefined),-95,–,–,4.5µM
Cc1ccccc1CSCC(=O)c1c(N)n(CC(C)C)c(=O)n(C)c1=O,–,–,–,28µM
COc1cc(C)nc(Nc2nc(C)c(C(C)=O)s2)n1,–,–,·,1.6µM
CCOc1cc(OCC)c(C(C)=O)cc1OCC,·,·,–,–
SMILES,PNC assembly inh,KDM4E inh,HPGD block,ALDH1A1 block
O=C(N/N=C/c1c(Nc2cccc(C(F)(F)F)c2)nc2ccccn2c1=O)c1ccccc1,–,–,–,–
CCN(CC)c1ccc(/C=N\N2CCN(Cc3ccc(C)cc3)CC2)cc1,·,–,·,0.794µM
CN(Cc1nc(Cc2cccc(F)c2)no1)CC1CCOCC1,·,–,·,–
C/C=C\C1=C(CO)[C@H](O)[C@H]2O[C@H]2[C@H]1O,·,·,·,–[13.5 µM]
Clc1ccc(OCCCN2CCCCC2)c(Br)c1,–,?,–,–
Cn1cccc1/C=C1/SC(=S)N(CC(=O)O)C1=O,·,22µM,·,28µM
O=C(CSc1ccsc1[N+](=O)[O-])NCCc1ccc(Cl)cc1,?,–,–,–
Cc1nn(-c2ccccc2)c(C)c1NC(=O)COc1ccc(C#N)cc1,-80,–,–,–
O=C1C=C[C@@H](O)[C@H]2[C@@H]3C(=O)N(Cc4ccc5c(c4)OCO5)C(=O)[C@@H]3CC[C@H]12,·,·,·,–[13.5 µM]
CCC(CC)=NNc1cccc([N+](=O)[O-])c1,–,–,?,28.2µM
O=C(CN1CCCc2ccccc21)N/N=C/c1ccc(O)cc1O,–,25µM,–,–
COC(=O)c1cc(C)sc1NC(=O)CCCC(=O)O,-119,–,–,–
Cc1cccc2sc(N(CCCN(C)C)C(=O)c3nc4ccccc4s3)nc12,-118,?,?,?
Cc1nn(CC(=O)Nc2nnc(C(C)C)s2)c(=O)c2ccccc12,·,–,·,–
COC(=O)[C@@H]1[C@@H](O)[C@]2(O)c3ccccc3O[C@]2(c2ccccc2)[C@H]1c1ccccc1,·,·,·,–[13.5 µM]
Fc1ccc(CSc2nc3ccccc3[nH]2)c2ccccc12,–,–,?,–
CCOc1ccc(C(=O)CN2CCN(S(=O)(=O)c3ccc(Br)cc3)CC2)cc1,–,–,–,22µM
COC(=O)c1c(C(=O)OC)c2cccc3cc(-c4ccccc4)c4ccc1c4n32,–,2.5µM,–,–
COC(=O)[C@@]1(Cc2ccccc2)[C@H]2c3cc(C(=O)N4CCCC4)n(CCN4CNCC4=O)c3C[C@H]2CN1C(=O)c1ccccc1,·,–,–,–
CCCCCCOC(=O)C1(O)CC2OC1(C)n1c3ccccc3c3c4c(c5c6ccccc6n2c5c31)C(=O)NC4 (centres undefined),·,·,–,–
CC1CCCCN1C(=O)CSc1nnc(-c2cccnc2)n1C1CCCCC1 (centres undefined),–,–,25µM,–
O=C(COc1ccc(/C=C\[N+](=O)[O-])cc1)N1CCOCC1,·,–,·,14µM
Cc1cccnc1CN1CCN(Cc2nc(C(c3ccccc3)c3ccccc3)no2)CC1,·,–,·,?
C[C@]12CCC(=O)C=C1CC[C@@H]1C2[C@@H](O)C[C@@]2(C)[C@H]1CC[C@]2(O)C(=O)CO (some centres undefined),·,–,–,–
COC(=O)[C@H]1[C@H](C(=O)OC)[C@@H](C(=O)OC)N(c2ccc(OC)cc2)[C@@H]1C(=O)OC,–,–,–,–
SMILES,PNC assembly inh,KDM4E inh,HPGD block,ALDH1A1 block
CCOC(=O)c1cnn(-c2ncnc3sc4c(c23)CCC4)c1N,–,–,7.9µM,–
CC1=NCCN1CCNC(=O)Nc1ccc(C(C)(C)C)cc1,·,–,·,–
Cc1ccc(C(=O)CN(Cc2ccccc2)C2=NCCS2)cc1,?,–,–,20µM
CC(C)(C)NC(=O)CN1CCN(C(=O)CCl)CC1,·,–,·,0.316µM
N#Cc1c(NC(=S)NC(=O)c2ccccc2)sc2c1CCCC2,?,–,25µM,3.2µM
O=C(Nc1ccc(Cl)cc1)NC1CCCC1Cc1ccco1 (centres undefined),–,–,–,13µM
Cn1nc(C(=O)NC2CCCc3ccccc32)ccc1=O (centres undefined),·,–,·,–
CC(=O)OCC1=C(C(=O)O)N2C(=O)C(NC(=O)c3ccc(COc4cccc(Cl)c4Cl)o3)C2SC1 (centres undefined),·,–,·,?
CCOC(=O)c1ccc(Oc2nc(OC)nc(N(C)C)n2)cc1,-93.3,–,–,–
COC(=O)c1c(NC(=O)CSc2nnc(C)c(=O)[nH]2)sc(C)c1C,·,–,·,?
O=C(c1ccc(N2CCCC2)c([N+](=O)[O-])c1)N1CCN(c2ccccn2)CC1,·,–,·,?
O=c1oc2ccccc2c(Nc2ccc3ccccc3c2)c1[N+](=O)[O-],?,–,–,2.2µM
c1ccc(-c2nnc(CSc3nnc(-c4cccs4)o3)o2)cc1,–,–,16µM,?
